# Results: PubChem BioAssay (NCATS)
# Several values for one entry are separate records, joined by “and”; a condition that tells them apart may be missing. Equal values may be shown once. Inconclusive results are not listed. A call without a number means that no potency is given here. Activity calls are given as the source filed them. Unless noted, calls come from the whole dose curve; as a rule, active = well fitted curve in the direction sought with a large enough effect; inconclusive = small, poorly fitted or top-dose-only effect, or another doubt; inactive = no such curve, though single readings can be large; an effect the other way counts as inactive or inconclusive.
# What was measured:
# [1] = target: Cytochrome P450 2C9 (Homo sapiens) (UniProt P11712); experiment: Cytochrome P450 family 2 subfamily C member 9 (CYP2C9) small molecule antagonists: luciferase biochemical (cell-free) qHTS assay (AID 1645842; active = well fitted curve in the direction sought with a large enough effect in the repeat runs; an effect the other way counts as inactive or inconclusive; note: nearly all actives have a fitted effect of over 55% in size; note: potency is the fitted concentration of half-maximal effect)
# Procedure, shortened: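 P450-Glo CYP2C9 system: proluciferin substrate with enzyme in mix containing 0.4% BSA, 10 min at room temperature, then NADPH regeneration solution added and incubated 1 h at 37C. Detection reagent stopped reaction; luminescence read after 20 min as RLU.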
# [2] = target: Cytochrome P450 2D6 (Homo sapiens) (UniProt P10635); experiment: Cytochrome P450 family 2 subfamily D member 6 (CYP2D6) small molecule antagonists: luciferase biochemical (cell-free) qHTS assay (AID 1645840; active = well fitted curve in the direction sought with a large enough effect in the repeat runs; an effect the other way counts as inactive or inconclusive; note: nearly all actives have a fitted effect of over 55% in size; note: potency is the fitted concentration of half-maximal effect)
# Procedure, shortened: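 P450-Glo CYP2D6 system: proluciferin substrate converted by enzyme to luciferin, read by luminescence proportional to activity. Enzyme-substrate mix with compound 10 min at room temperature, then NADPH regeneration 1 h before detection reagent.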
# [3] = Primary qHTS for inhibitors of nuclear receptor binding SET domain protein 2 (NSD2) in an isogenic RCH-ACV NSD2 p.E1099K mutant (9B) (AID 1645876); note: nearly all actives have a fitted effect of over 70% in size; note: potency is the fitted concentration of half-maximal effect
# [4] = Primary qHTS for inhibitors of nuclear receptor binding SET domain protein 2 (NSD2) in an RCH-ACV wild type WT cells (2C) (AID 1645877); note: nearly all actives have a fitted effect of over 70% in size; note: potency is the fitted concentration of half-maximal effect
# [5] = target: Glutathione peroxidase 1 (Homo sapiens) (UniProt P07203); experiment: Primary qHTS Assay for Inhibitors of Recombinant Selenoprotein Glutathione Peroxidase 1 (GPX1) (AID 1845191); note: nearly all actives have a fitted effect of over 65% in size
# Procedure, shortened: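 NADPH consumption tracked by fluorescence at 340/450 nm between t=0 and t=15 min, room temperature. Final mix: 10 nM GPX1, 100 nM glutathione reductase, 1 mM GSH, 0.5 mM NADPH, 0.5 mM cumene hydroperoxide, 0.01% BSA; 30 min compound–enzyme preincubation.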
# [6] = target: Rap guanine nucleotide exchange factor 3 (Homo sapiens) (UniProt O95398); experiment: Confirmatory qHTS for antagonist of cAMP-regulated guanine nucleotide exchange factor 3 (EPAC1) (AID 1645880); note: nearly all actives have a fitted effect of over 55% in size
# Procedure, shortened: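 Released BODIPY-GDP fluoresces less than Rap1-bound BODIPY-GDP; the signal is followed at 480/540 nm at 5-min intervals over 30 min, after 5 min at room temperature. Reactions contain 100 nM EPAC1, 250 nM RAP1B-BODIPY-GDP and 50 uM GDP; results are normalized to ATA and DMSO.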
# [7] = target: Rap guanine nucleotide exchange factor 3 (Homo sapiens) (UniProt O95398); experiment: Confirmatory qHTS for agonist of cAMP-regulated guanine nucleotide exchange factor 3 (EPAC1) (AID 1645881);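 note: EPAC1 catalysed release of BODIPY-GDP from Rap1B seen as fluorescence loss; nearly all actives have a fitted effect of over 75% in size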
# [8] = target: Rap guanine nucleotide exchange factor 4 (Homo sapiens) (UniProt Q8WZA2); experiment: Confirmatory qHTS for agonist of cAMP-regulated guanine nucleotide exchange factor 4 (EPAC2) (AID 1645884);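 note: nucleotide exchange releases bodipy-GDP from Rap1 and this lowers its fluorescence; nearly all actives have a fitted effect of over 65% in size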
# [9] = target: Rap guanine nucleotide exchange factor 4 (Homo sapiens) (UniProt Q8WZA2); experiment: Confirmatory qHTS for antagonist of cAMP-regulated guanine nucleotide exchange factor 4 (EPAC2) (AID 1645885); note: potency is the fitted concentration of half-maximal effect; nearly all actives have a fitted effect of over 25% in size
# [10] = target: Papain (Carica papaya) (UniProt P00784); experiment: Primary qHTS assay for inhibitors of the protease papain (AID 1645873);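 note: papain turnover of Z-FR-AMC read as the AMC fluorescence gain over 10 min; series mostly up to about 50 µM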
# [11] = target: Metallo-beta-lactamase type 2 (Klebsiella pneumoniae) (UniProt C7C422); experiment: qHTS to identify inhibitors of the New Delhi Metallo-beta-lactamase (NDM): assay validation screen against the NCATS LOPAC Collection (AID 1794843);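 note: nitrocefin turnover by NDM-1 measured as 485 nm absorbance at plateau; series mostly up to about 38 µM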
# Procedure, shortened: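 NDM-1 at 2 nM final in 50 mM HEPES pH 7.0 with 1 uM ZnSO4 and 0.01% Tween20 was preincubated with library compounds in DMSO. Nitrocefin (50 uM stock) was then added, and absorbance at 485 nm was read at the kinetic plateau.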
# Chain of Cytochrome P450 2C9 (Homo sapiens) (P11712 whole entry, looked up): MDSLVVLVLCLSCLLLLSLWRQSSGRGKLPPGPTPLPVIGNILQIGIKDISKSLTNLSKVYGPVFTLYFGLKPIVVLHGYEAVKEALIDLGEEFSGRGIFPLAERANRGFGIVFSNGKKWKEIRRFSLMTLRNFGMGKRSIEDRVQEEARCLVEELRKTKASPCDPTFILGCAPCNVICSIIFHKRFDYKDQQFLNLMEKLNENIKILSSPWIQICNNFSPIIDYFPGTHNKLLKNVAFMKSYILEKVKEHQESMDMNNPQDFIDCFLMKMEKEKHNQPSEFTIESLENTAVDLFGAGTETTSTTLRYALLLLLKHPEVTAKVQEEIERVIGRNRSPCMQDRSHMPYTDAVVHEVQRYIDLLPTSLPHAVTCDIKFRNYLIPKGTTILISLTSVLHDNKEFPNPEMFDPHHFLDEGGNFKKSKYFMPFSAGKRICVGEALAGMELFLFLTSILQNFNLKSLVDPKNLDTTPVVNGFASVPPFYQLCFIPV
# Chain of Glutathione peroxidase 1 (Homo sapiens) (P07203 whole entry, looked up): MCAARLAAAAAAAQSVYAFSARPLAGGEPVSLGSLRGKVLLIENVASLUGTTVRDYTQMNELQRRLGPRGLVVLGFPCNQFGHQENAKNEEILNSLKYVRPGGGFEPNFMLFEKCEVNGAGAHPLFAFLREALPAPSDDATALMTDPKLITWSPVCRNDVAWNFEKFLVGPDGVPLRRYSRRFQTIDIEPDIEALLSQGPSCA
# Chain of Rap guanine nucleotide exchange factor 3 (Homo sapiens) (O95398 whole entry, looked up): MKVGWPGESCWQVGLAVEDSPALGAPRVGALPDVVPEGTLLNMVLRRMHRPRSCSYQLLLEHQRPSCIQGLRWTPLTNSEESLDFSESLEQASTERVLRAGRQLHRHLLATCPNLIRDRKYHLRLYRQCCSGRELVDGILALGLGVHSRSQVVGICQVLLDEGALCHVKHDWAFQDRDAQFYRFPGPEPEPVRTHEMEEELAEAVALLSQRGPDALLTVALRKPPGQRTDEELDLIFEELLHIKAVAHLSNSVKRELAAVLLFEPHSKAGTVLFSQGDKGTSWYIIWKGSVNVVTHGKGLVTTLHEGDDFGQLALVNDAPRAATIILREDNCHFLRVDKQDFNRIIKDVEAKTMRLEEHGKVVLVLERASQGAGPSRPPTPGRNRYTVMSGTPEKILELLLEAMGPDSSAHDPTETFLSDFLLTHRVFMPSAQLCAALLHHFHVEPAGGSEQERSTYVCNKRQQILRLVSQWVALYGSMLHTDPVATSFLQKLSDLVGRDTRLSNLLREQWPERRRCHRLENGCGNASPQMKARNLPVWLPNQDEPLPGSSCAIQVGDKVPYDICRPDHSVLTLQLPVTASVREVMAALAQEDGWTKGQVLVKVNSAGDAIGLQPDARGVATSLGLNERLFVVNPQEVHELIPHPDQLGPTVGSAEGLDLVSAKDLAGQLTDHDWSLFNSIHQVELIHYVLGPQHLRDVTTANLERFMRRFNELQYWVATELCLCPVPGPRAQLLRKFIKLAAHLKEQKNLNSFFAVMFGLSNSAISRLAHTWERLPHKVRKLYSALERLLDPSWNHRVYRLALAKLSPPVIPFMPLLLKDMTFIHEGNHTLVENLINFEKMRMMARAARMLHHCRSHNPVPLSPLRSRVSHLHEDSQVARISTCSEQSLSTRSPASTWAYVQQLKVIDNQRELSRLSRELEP
# Chain of Rap guanine nucleotide exchange factor 4 (Homo sapiens) (Q8WZA2 whole entry, looked up): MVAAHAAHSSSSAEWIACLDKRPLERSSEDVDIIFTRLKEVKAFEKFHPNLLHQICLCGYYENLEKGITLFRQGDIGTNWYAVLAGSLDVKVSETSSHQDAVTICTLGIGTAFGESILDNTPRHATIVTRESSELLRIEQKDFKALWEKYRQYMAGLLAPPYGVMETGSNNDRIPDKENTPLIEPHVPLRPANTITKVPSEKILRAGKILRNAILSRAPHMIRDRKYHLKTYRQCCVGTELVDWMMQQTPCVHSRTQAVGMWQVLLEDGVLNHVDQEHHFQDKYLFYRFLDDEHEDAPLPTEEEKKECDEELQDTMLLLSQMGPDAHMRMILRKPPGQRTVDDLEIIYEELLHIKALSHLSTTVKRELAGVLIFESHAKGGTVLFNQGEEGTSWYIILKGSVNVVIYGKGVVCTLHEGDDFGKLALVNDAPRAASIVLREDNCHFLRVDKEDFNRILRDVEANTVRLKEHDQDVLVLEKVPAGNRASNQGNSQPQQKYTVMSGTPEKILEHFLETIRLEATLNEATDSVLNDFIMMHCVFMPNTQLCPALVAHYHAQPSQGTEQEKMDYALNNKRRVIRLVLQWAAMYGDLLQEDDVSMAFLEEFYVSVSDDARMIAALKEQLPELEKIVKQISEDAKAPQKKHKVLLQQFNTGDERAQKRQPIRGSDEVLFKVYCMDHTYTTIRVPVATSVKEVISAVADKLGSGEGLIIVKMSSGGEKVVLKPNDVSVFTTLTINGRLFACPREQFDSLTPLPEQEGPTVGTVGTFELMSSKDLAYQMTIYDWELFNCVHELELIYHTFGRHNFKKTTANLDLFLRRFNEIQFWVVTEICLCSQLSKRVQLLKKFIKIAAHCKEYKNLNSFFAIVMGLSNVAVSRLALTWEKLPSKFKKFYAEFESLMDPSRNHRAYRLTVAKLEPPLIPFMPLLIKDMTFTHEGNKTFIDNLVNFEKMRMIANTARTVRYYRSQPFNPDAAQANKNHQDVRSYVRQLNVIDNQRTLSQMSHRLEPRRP
# Chain of Cytochrome P450 2D6 (Homo sapiens) (P10635 whole entry, looked up): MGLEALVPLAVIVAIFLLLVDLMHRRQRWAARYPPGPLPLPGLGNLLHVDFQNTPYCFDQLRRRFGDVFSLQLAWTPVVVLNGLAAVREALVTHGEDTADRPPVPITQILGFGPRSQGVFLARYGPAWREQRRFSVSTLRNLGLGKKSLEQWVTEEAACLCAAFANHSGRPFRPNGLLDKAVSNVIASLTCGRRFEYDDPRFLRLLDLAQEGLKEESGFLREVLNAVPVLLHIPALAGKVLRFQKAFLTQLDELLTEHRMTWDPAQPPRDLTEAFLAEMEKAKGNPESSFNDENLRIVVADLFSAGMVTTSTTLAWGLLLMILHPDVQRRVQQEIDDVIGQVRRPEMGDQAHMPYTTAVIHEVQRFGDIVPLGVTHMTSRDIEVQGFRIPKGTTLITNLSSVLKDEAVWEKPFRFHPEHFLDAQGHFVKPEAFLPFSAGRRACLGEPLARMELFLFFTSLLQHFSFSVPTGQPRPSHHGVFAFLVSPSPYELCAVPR
# Chain of Metallo-beta-lactamase type 2 (Klebsiella pneumoniae) (C7C422 whole entry, looked up): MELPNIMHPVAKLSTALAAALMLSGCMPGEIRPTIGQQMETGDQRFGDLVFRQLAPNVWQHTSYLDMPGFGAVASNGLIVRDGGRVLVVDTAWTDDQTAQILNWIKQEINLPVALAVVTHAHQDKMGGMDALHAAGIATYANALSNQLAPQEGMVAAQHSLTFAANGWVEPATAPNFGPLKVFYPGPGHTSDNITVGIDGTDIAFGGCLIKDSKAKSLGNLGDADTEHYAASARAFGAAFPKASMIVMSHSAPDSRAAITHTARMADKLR
# Chain of Papain (Carica papaya) (P00784 whole entry, looked up): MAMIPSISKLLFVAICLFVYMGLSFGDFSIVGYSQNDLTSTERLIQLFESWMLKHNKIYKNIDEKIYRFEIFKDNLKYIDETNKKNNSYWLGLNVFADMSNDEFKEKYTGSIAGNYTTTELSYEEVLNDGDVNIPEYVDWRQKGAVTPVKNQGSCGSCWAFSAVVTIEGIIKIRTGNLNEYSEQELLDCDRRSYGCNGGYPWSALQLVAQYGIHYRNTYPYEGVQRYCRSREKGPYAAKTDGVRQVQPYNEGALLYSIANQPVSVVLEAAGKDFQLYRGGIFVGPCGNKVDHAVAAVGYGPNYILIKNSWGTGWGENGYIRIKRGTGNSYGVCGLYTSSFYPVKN
compound,measurement,setting,value
CCc1cc(Cl)c(OC)c(C(=O)NC[C@@H]2CCCN2CC)c1O,Potency,[1],inactive
CC(=O)OCC1=C(C(=O)O)N2C(=O)[C@@H](NC(=O)CSc3ccncc3)[C@H]2SC1,Potency,[1],11 µM (active)
CC[C@]12CCCN3CCc4c(n(c5ccccc45)C(=O)C1)[C@@H]32,Potency,[2],0.0871 µM (active)
same,Potency,[3],8.41 µM (active) and 8.17 µM (active)
same,Potency,[4],5.96 µM (active)
same,Potency,[5],inactive
CCOC(=O)c1ccc(N)cc1,Potency,[2],inactive
same,Potency,[5],inactive
CCOC(=O)[C@@](C)(N)Cc1ccc(O)c(O)c1,Potency,[1],inactive
CCC(Cc1c(I)cc(I)c(N)c1I)C(=O)O (centres undefined),Potency,[2],15.5 µM (active)
same,Potency,[3],inactive
same,Potency,[4],inactive
O=C(N/N=C/c1ccc([N+](=O)[O-])o1)c1ccc(O)cc1,Potency,[2],3.89 µM (active)
same,Potency,[3],5.96 µM (active)
same,Potency,[4],8.41 µM (active)
COc1ccc(C(Cl)=C(c2ccc(OC)cc2)c2ccc(OC)cc2)cc1,Potency,[2],inactive
same,Potency,[3],inactive
same,Potency,[4],inactive
same,Potency,[6],inactive
same,outcome,[7],inactive
same,outcome,[8],inactive
same,Potency,[9],7.84 µM (active) and 2.31 µM (active)
same,Potency,[5],inactive
COc1ccc(-c2cc(C(F)F)nn2-c2ccc(S(N)(=O)=O)cc2)cc1F,Potency,[1],6.17 µM (active)
CO[C@]12C[C@@H](COC(=O)c3cncc(Br)c3)CN(C)[C@@H]1Cc1cn(C)c3cccc2c13,Potency,[1],inactive
CN(C)CCOC(c1ccc(Cl)cc1)c1ccccn1 (centres undefined),Potency,[2],15.5 µM (active)
same,Potency,[1],inactive
same,Potency,[5],inactive
CC(C)(C)NC[C@H](O)COc1nsnc1N1CCOCC1,outcome,[10],inactive
same,outcome,[11],inactive
C/C=C/C=N/NC(=O)c1ccncc1,Potency,[3],inactive
CC1=C(C(=O)O)N2C(=O)[C@@H](NC(=O)[C@H](N)c3ccccc3)[C@H]2SC1,Potency,[3],inactive
same,Potency,[4],inactive
CCOC(=O)[C@H](CCc1ccccc1)N[C@@H](C)C(=O)N1[C@H](C(=O)O)C[C@H]2CCCC[C@@H]21,outcome,[10],inactive
same,outcome,[11],inactive
same,Potency,[5],inactive
CC(O)Cn1cnc2c1c(=O)n(C)c(=O)n2C (centres undefined),Potency,[3],inactive
same,Potency,[4],inactive
same,Potency,[5],inactive
O=C1c2cccc3c2[C@H](CCC3)CN1[C@@H]1CN2CCC1CC2,Potency,[1],inactive
same,Potency,[5],inactive
C=C[C@@]1(C)CC(=O)[C@]2(O)[C@@]3(C)[C@@H](O)CCC(C)(C)[C@@H]3[C@H](O)[C@H](OC(C)=O)[C@@]2(C)O1,Potency,[3],0.841 µM (active)
same,Potency,[5],inactive
C=C[C@H]1CN2CC[C@H]1C[C@@H]2[C@@H](O)c1ccnc2ccc(OC)cc12,Potency,[1],inactive
same,Potency,[4],inactive
same,Potency,[5],inactive
CC[C@H](c1ccc(O)cc1)[C@@H](CC)c1ccc(O)cc1,Potency,[3],11.9 µM (active)
same,Potency,[4],8.41 µM (active)
same,Potency,[5],inactive
